Results: PubChem BioAssay AID430 (Sanford-Burnham Center for Chemical Genomics, 2006)
About 1,100 (1.7%) of roughly 63,000 compounds were called active. This is one part of a sample in which actives are shown more often than they occur. Measured potencies and affinities stand elsewhere. Values without a mark were called inactive. Rule as the data show it: active = cytotoxicity above about 50%; inactive = the rest.

Test: cytotoxicity in HPDE-C7 cells, cell-based, fluorescence, HTS (AID 430);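 also: cells exposed to compound for 48 hours before viability readout; 0% = vehicle and 100% = reference cytotoxic drug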
Conditions: HPDE-C7 pancreatic duct cells viability, at 10 µM, hits give high values

Compound	cytotoxicity
CC(C)Cn1c(CN(Cc2ccccc2)Cc2ccccc2)nc2c1c(=O)n(C)c(=O)n2C	51.7% (active)
CCOc1ccc(-c2noc(=O)[nH]2)cc1	0.9%
CCn1c(N)c(C(=O)NCc2ccco2)sc1=S	-6.5%
CC(=O)Nc1ccc(C(=O)CSc2nc3ccccc3n2CC(=O)N2CCCC2)cc1	5%
CCSC1=C(C#N)C(c2ccc(C)s2)CC(=O)N1 (centres undefined)	-7.1%
COC(=O)C1=C(C)N(c2ccc(F)c(Cl)c2)C(=O)C1	-5.3%
O=C(NCc1ccc2c(c1)OCO2)c1cc2n(n1)C(C(F)(F)F)CC(c1ccc3c(c1)OCO3)N2 (centres undefined)	13.5%
CCOC(=O)c1ccc(N2C(=O)C(C)=C(C)C2=O)cc1	-4.6%
Cc1cccc(CN2CCN(c3ccccn3)CC2)c1	-18.2%
CCN1CCN(c2ncc(C(=O)Nc3c(F)cc(F)cc3Br)c3ccccc23)CC1	18.4%
Cc1nn(-c2ccccc2C(=O)O)c(=O)c2ccccc12	0.5%
O=S(=O)(NCC1CC1)c1cccc(S(=O)(=O)N2CCCC2)c1	-7.4%
COc1cc(-c2nnc3n2N=C(c2ccccc2)CS3)cc(OC)c1OC	57.4% (active)
Cc1cccc(S(=O)(=O)Nc2cccc(-c3cn4ccsc4n3)c2)c1	36.1%
N#CCCn1cc(C(CC(=O)c2ccc(Br)cc2)C(=O)O)c2ccccc21 (centres undefined)	-21.4%
Cc1oc(-c2ccccc2F)nc1CS(=O)CC(=O)NCc1cccs1 (centres undefined)	-2.6%
O=C1Nc2ccccc2C12OCCCCO2	-24.6%
COc1cccc(C2/C(=C(\O)c3ccc(OC)c(OC)c3)C(=O)C(=O)N2c2cc(C)on2)c1 (centres undefined)	20.9%
O=C(O)c1cccnc1Oc1ccccc1	-7%
O=C(Nc1ccccn1)c1cccnc1	0.9%
CCOc1ccc(-c2nc(N)ncc2-c2ccccc2)c(O)c1	2.3%
O=c1c(-c2ccccc2)coc2c(CN3CCCC3)c(O)ccc12	5.3%
CCn1c(-c2ccco2)nc2ccccc21	6.2%
COc1ccc2nc(Nc3nc(C)c(CCC(C)C)c(=O)[nH]3)nc(C)c2c1	6.2%

Compound	cytotoxicity
Cc1oc(-c2cccc(Cl)c2)nc1CN1CCC(C(=O)N2CCN(c3ccccc3F)CC2)CC1	54.5% (active)
CCOC(=O)c1[nH]c2ccccc2c1NC(=O)CN1CCCCC1	-4.1%
O=C(O)CCC(=O)Nc1ccccc1C(=O)NC1CCCCC1	-16.8%
CCOC(=O)Cc1nnc(NC(=O)Nc2ccccc2)s1	5%
Cc1nc(N2CCC(C(N)=O)CC2)c2nnn(Cc3ccccc3)c2n1	4.3%
N=c1n(CC(=O)O)c2ccccc2n1Cc1ccccc1Cl	-13.9%
CCOCCCNC(=O)C(Cc1ccccc1)NC(=O)c1ccco1 (centres undefined)	-8.1%
CCOC(=O)C(C)Oc1cccc2c(=O)n(CC(=O)N3CCc4ccccc43)ccc12 (centres undefined)	-7.3%
Cc1ccc(N(CC(O)CN(C)C)S(=O)(=O)c2ccccc2)cc1 (centres undefined)	3.3%
CCc1cc(C(=O)Cc2ccc(F)cc2)c(O)cc1O	54.4% (active)
O=C(COc1cccc2cccnc12)Nc1nccs1	8.2%
COC(=O)c1ccsc1NC(=O)c1ccc(Cl)s1	-0.2%
CCOC(=O)c1nc2ccccc2s1	-0.3%
O=C(CN1C(=O)C2CC=C(Cl)CC2C1=O)N1CCOCC1 (centres undefined)	-3.5%
O=C(Cn1nnc2ccccc2c1=O)NC1CCCc2ccccc21 (centres undefined)	-10.4%
COc1cc(C2CC(=O)c3c([nH]c(C(=O)OCCOC(C)C)c3C)C2)cc(OC)c1OC (centres undefined)	2.4%
O=S(=O)(NCC1CCCO1)c1cccc2nsnc12 (centres undefined)	-2.4%
O=C(CSc1nnc(NCc2ccccc2)s1)c1ccco1	-4.8%
O=C(NC1CCS(=O)(=O)C1)c1cn(-c2ccccc2)nc1-c1ccccc1 (centres undefined)	59.8% (active)
COc1cccc2c1nc(C)c1cc(C)oc12	-6.1%
Cn1c(Cn2c(=O)sc3ccccc32)nnc1SCC(=O)Nc1ccc(F)cc1	-7.1%
Cn1c(=O)c2c(nc(SCC(=O)NC3CCCCC3)n2C)n(C)c1=O	-18.4%
O=C(c1cccc(Cl)c1)N1CCN(c2ccccn2)CC1	-14.9%
N#Cc1c(-c2cccs2)cc(-c2ccccn2)nc1N	42.3%

Compound	cytotoxicity
O=C(NCc1ccc2c(c1)OCO2)c1ccc(-c2ccc(Cl)cc2)o1	53.5% (active)
COc1ccc(-n2cnnc2SCC(=O)c2cc(C)n(Cc3cccs3)c2C)cc1	0.5%
Cc1nc2cc(C(F)(F)F)ccc2n1C1CCN(CC(=O)N2CCOCC2)CC1	1.2%
COc1cc2nc(SCC(=O)NCc3ccco3)n(Cc3ccc(Cl)cc3)c(=O)c2cc1OC	50.9% (active)
CCOc1cc(C#N)c(NC(=O)c2ccnn2C)cc1OCC	23.5%
O=C(CSc1nc(O)cc(=O)[nH]1)N1CCCc2ccccc21	2.5%
CC(=O)c1sc(-c2c(C)nc3sccn23)nc1C1CCCC1	4.9%
Cc1ccc2nc(-c3ccccn3)cc(C(=O)N3CCN(c4ncccn4)CC3)c2c1	8.9%
CCOC(=O)CSc1nc(N)cc(=O)[nH]1	-12%
CCCCS(=O)(=O)/C=C\C=C/S(=O)(=O)CCCC	111% (active)
CCOC(=O)N1CCN(CC(O)COc2ccccc2C(C)C)CC1 (centres undefined)	-6%
CCn1c(CNC(=O)C(C)(C)C)nc2ccccc21	-1.1%
c1csc(-c2ccc3ccccc3n2)c1	9.1%
COc1ccc(C2CC(=O)c3c([nH]c(C(=O)OC(C)C)c3C)C2)cc1OC (centres undefined)	-7.1%
CN(Cc1ccccc1)Cc1nc2c(c(=O)n(C)c(=O)n2C)n1Cc1ccc(F)cc1	-29.4%
O=C(NCc1cccs1)c1cc2ccccc2o1	-2.4%
CCn1c(COc2ccccc2C)nnc1SCC(=O)N1CCC(C)CC1	-9.2%
CCc1nnc(NC(=O)CCN2C(=O)c3ccccc3S2(=O)=O)s1	-4.2%
CCS(=O)(=O)c1nnnn1-c1ccccc1S(C)(=O)=O	33.3%
CCCCOc1ccc(C(=O)N2CCCCCC2)cc1	-14.5%
Cn1c(NCC(O)c2ccccc2)nc2c1c(=O)n(Cc1ccc(Cl)cc1)c(=O)n2C (centres undefined)	53.2% (active)
C=CCn1c(C)cc(C(=O)CSc2nnc(NCc3ccccc3)s2)c1C	52.9% (active)
CC(=O)N1CCN(C2c3cccc4cccc(c34)C2NS(=O)(=O)c2ccccc2)CC1 (centres undefined)	-18.7%
CCC(C)[C@@H](NC(=O)OC(C)(C)C)c1nnc(S(=O)(=O)Cc2cccc(C)c2)o1 (some centres undefined)	5.7%

Compound	cytotoxicity
Fc1ccc(Br)cc1C1C=C(c2ccc(Br)s2)Nc2ncnn21 (centres undefined)	55% (active)
COC(=O)Nc1nc2ccc(C(=O)c3ccccc3)cc2[nH]1	69.2% (active)
COc1cccc(C2=CC(c3ccc(N(C)C)cc3)n3nnnc3N2)c1 (centres undefined)	-3%
Cc1ccc(NC(=O)c2cnn(-c3ccccc3)c2NC(=O)c2ccco2)cc1C	1.7%
COc1cc(/C=N/n2nnnc2N)ccc1O	3.8%
Cc1ccc(C(C(=O)NC(C)(C)C)N(CC2CCCO2)C(=O)Cn2nnc(-c3ccc(C)o3)n2)cc1 (centres undefined)	-0.4%
CCOC(=O)c1[nH]c(C)c(C(=O)N2CCN(c3cccc(Cl)c3)CC2)c1C	13.5%
O=C(Cc1cccs1)NCc1ccco1	5.7%
CC1=C(C(=O)OCc2ccccc2)C(c2ccc(C)o2)C2=C(CCCC2=O)N1 (centres undefined)	54.4% (active)
Cn1c(=O)c2cn(-c3ccc4c(c3)OCCO4)cc2n(C)c1=O	-24.9%
COc1cc2c(=O)n(Cc3ccccc3)c(=O)n(CC(=O)C(C)(C)C)c2cc1OC	-17.8%
CC(=O)Nc1nc2ccc(Br)cc2s1	-11.8%
Oc1ccc2oc3c(c2c1/C=N/n1cnnc1)CCCC3	-15.1%
CC1=CC(=C(C#N)c2nc3ccccc3s2)C=C(C)N1Cc1ccco1	10.5%
Nc1nonc1C(=O)NC(c1ccccc1)c1ccccc1	3.4%
COc1ccc(-c2[nH]c(-c3ccc(F)cc3)nc2SCC(=O)NCc2ccco2)cc1OC	0.1%
Cc1c(Cl)cccc1NC(=O)CC(C(=O)O)C1CCCO1 (centres undefined)	7.8%
COC(=O)c1ccccc1NC(=O)c1cnc2sccn2c1=O	2.7%
CCOc1ccccc1C(=O)N1CCN(c2cccc(Cl)c2)CC1	62.2% (active)
c1ccc(-n2c(Sc3cnccn3)nnc2-c2cccs2)cc1	-0.3%
COc1ccc(CN(C2CCCC2)S(=O)(=O)c2ccc(-n3cnnn3)cc2)cc1OC	-39.1%
Cc1cccc(C#N)c1NC1=CC(=O)CC(C)(C)C1	-3.4%
